Assay outcomes from PubChem.
Sampled rows, rich in hits. Any-hit rate of the full collection: about 3.6%.
DAT uptake mod: changed human dopamine transporter uptake under cocaine IC80; B-score at 10 µM; LLC-PK1 hDAT cells, [14C]-dopamine uptake with cocaine IC80; actives deviate in either direction; Q01959; hit rate 1.3% among 110,000;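 active = Z score or B-score, a plate-position-corrected score, falls beyond the plate's 99.7% confidence bounds, in either direction; inactive = both scores lie inside the 99.7% bounds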
Target sequence (Q01959 whole entry, looked up): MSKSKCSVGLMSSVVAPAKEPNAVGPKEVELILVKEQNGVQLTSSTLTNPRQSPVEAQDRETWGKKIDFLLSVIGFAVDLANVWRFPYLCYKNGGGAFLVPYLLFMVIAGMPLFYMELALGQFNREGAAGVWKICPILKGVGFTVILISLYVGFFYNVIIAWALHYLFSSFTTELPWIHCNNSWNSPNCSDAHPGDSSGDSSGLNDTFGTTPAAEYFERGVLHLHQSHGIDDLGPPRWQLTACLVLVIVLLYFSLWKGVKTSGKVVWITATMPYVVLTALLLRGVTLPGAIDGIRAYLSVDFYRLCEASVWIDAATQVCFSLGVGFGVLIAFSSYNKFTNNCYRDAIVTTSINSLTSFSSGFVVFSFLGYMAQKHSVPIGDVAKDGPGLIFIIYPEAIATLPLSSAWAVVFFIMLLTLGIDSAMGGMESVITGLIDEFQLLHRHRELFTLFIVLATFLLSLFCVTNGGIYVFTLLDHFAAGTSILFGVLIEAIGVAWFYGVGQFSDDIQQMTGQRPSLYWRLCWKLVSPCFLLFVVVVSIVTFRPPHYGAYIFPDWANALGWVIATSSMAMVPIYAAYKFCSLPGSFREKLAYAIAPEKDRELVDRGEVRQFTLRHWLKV
PTEN del growth: suppresses growth of cells with PTEN deletion; viability, % at 10 µM; HCT116 PTEN-null viability, CellTiter-Glo, 60 h; active compounds read low; hit rate 1.2% among 140,000;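 active = viability at or below a set limit, 4 SD under the median of all tested compounds, cut at about 3.7% in these data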;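 note: PTEN knockout HCT116 line with beta catenin targeted HCT116 as companion control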
WT yeast gro inh: growth inhibition of WT yeast, mitochondrial fusion screen; inhibition, % at 10 µM; AID 1362; mitochondrial fusion phenotypic screen, WT strain; hit rate 2.1% among 190,000; in the data active = inhibition above about 58%; tested in S. cerevisiae
HCT116 bCat-KO: beta-catenin-lacking colon tumor cell growth suppression; HCT116 beta-catenin knockout viability, CellTiter-Glo, 60 h; active compounds read low; viability, % at 10 µM; AID 818; hit rate 1.5% among 140,000;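 active = viability at or under a set limit, the compound median less 4 SD, cut at about 6% in these data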
A number is an active result; 0 = inactive; - = no result shown.

SMILES | DAT uptake mod | PTEN del growth | WT yeast gro inh | HCT116 bCat-KO
CC(C)(C)C(=O)NC(=S)NNC(=O)c1sc2ccccc2c1Cl | - | 0 | 75 | 3.0
Cc1cc2c(c(=O)n1Cc1ccccn1)C(c1ccc3c(c1)OCO3)C(C#N)=C(N)O2 (centres undefined) | 0 | 0 | 0 | 0
O=C(NNS(=O)(=O)c1ccccc1)C1CC(c2cccnc2)=NO1 (centres undefined) | - | - | 0 | -
NC(=O)CN(N=Nc1cccc([N+](=O)[O-])c1)c1cccc([N+](=O)[O-])c1 | - | - | 0 | -
Cc1cc(-c2n[nH]c(=S)n2/N=C/C(Cl)=C/c2ccccc2)n[nH]1 | - | 2.2 | 0 | 5.0
CC1=C(C#N)C(NC(=O)c2ccccc2Cl)(C(F)(F)F)C(=O)N1 (centres undefined) | - | 0 | 0 | 0
CCCN(CCC)C(=O)Cn1c(=O)n(CCC(=O)NCCc2ccccc2)c(=O)c2ccccc21 | -8 | 0 | 0 | 0
CC12CCC(C(=O)Nc3nccs3)(OC1=O)C2(C)C (centres undefined) | 0 | 0 | 0 | 0
Cc1ccc2cccc(Oc3ncnc4sc(C)c(C)c34)c2n1 | - | 0 | 0 | 0
CCOc1ccc(NC(=O)COc2nsnc2N2CCOCC2)cc1 | - | - | 0 | -
Cc1nc(NCc2cccnc2)c2c3c(sc2n1)CCCC3 | - | - | 0 | -
O=C(N/N=C/c1ccc(-c2cccc(C(F)(F)F)c2)o1)c1ccccc1Br | 0 | 0 | 0 | 0
CCC(=O)NC(c1cccs1)c1ccc2cccnc2c1O (centres undefined) | - | - | 0 | -
COc1cc(CNCc2ccccc2)c(Br)cc1OC1CCCC1 | - | - | 0 | -
CCn1ccnc1CN(C)Cc1cn(-c2cc(C)ccc2C)nc1-c1ccccc1 | - | - | 61 | -
Cc1c(Cl)cccc1Nc1nc(N)nc(CSc2nc3ccccc3s2)n1 | - | 0 | 72.3 | 0
COc1cccc(C(=O)Nc2cc(NC(=O)c3ccco3)ccc2OC)c1 | 0 | 0 | 0 | 0
COC(=O)C1CCN(C(=O)c2cc(OC)c(OC)c(OC)c2)CC1 | 0 | 0 | 78 | 0
COc1ccc2cc3cc(C(=O)NCCN4CCc5ccccc5C4)sc3nc2c1 | - | 0 | 58 | 0
C/C(=N\NC(=O)C1COc2ccccc2O1)c1ccccn1 (centres undefined) | - | 0 | 0 | 5.0
CCOC(=O)c1ccc(NNC(=O)CC)c([N+](=O)[O-])c1 | - | - | 0 | -
O=C(Nc1nnc(C2=COCCO2)o1)c1ccc(S(=O)(=O)N2CCOCC2)cc1 | - | - | 0 | -
Cc1ccc(S(=O)(=O)/C(=C/Cl)NC(=O)c2ccccc2)cc1 | - | 0 | 0 | 6.0
COc1cccc(Nc2nc(NCC3CCCO3)c3ccccc3n2)c1 (centres undefined) | 0 | 1.2 | 0 | 1.3
COCC1CCN(Cc2cn(-c3ccccc3F)nc2-c2cc(C)sc2C)CC1 | - | - | 0 | -
SMILES | DAT uptake mod | PTEN del growth | WT yeast gro inh | HCT116 bCat-KO
CCOC(=S)SCC(=O)Nc1nc(-c2ccc(Br)cc2)cs1 | - | 0 | 74 | 0
CC(=O)Cc1nsc(NC(=O)c2ccc(-c3ccc(Cl)c(Cl)c3)o2)n1 | - | - | 69 | -
CCN(C(=O)CSc1nc2ccc([N+](=O)[O-])cc2s1)C1CCS(=O)(=O)C1 (centres undefined) | - | - | 0 | -
Cc1sc2nc(CN3CCC(C)CC3)nc(Cl)c2c1C | - | 0.8 | 0 | 0.9
CC(=O)c1ccc(NC(=S)NCc2ccc(Cl)cc2Cl)cc1 | - | - | 0 | -
CC(C)C1COC(c2cccc3ccccc23)=N1 (centres undefined) | 3 | 0 | 0 | 0
O=C(Nc1nc(-c2cccs2)c(C(=O)C(F)(F)F)s1)c1ccccc1 | - | 0 | 60 | 0
NNC(=O)/C(=N/Nc1ccccc1)S(=O)(=O)c1ccc(Cl)cc1 | - | 0 | 69.0 | 0
OCC1(Cc2ccc(Cl)cc2)CCN(CC2CC=CCC2)CC1 (centres undefined) | - | - | 0 | -
CC(NC(=O)Nc1nnc(C(F)(F)F)s1)N1C(=O)C2C3C=CC(C3)C2C1=O (centres undefined) | 0 | 0 | 0 | 0
C=CCNC1=C(Cl)C(=O)N(c2cccc(Cl)c2Cl)C1=O | 0 | 0 | 64 | 0
Cc1cc2cc(CCNC(=O)c3cccc([N+](=O)[O-])c3)c(=O)[nH]c2cc1C | - | 0 | 0 | 0
O=C(NCc1ccccc1)C1=C[C@H](C2CCCCC2)C[C@H](OCCCCO)O1 | 2.1 | - | - | -
Cc1ccc(-n2c(C3CC3c3ccc(Cl)cc3)n[nH]c2=S)cc1 (centres undefined) | 0 | 0 | 0 | 0
COc1ccc(C2c3sc(=O)[nH]c3SC3C4CCC(C4)C23)cc1 (centres undefined) | 0 | 0 | 65.3 | 0
CC1Oc2cc3oc4c(O)c(O)ccc4c(=O)c3c(O)c2C1(C)C (centres undefined) | 0 | - | - | -
Cc1ccc(C(=O)Nc2ncc3c(n2)CC(c2ccco2)CC3=O)cc1 (centres undefined) | 0 | 0 | 0 | 0
COc1ccccc1N1CCN(C(=O)c2oc3cc(C)cc(C)c3c2C)CC1 | 0 | 0 | 76 | 0
N#Cc1ncc(-c2ccc3c(c2)OCCOCCOCCOCCOCCO3)nc1C#N | - | 2.8 | 0 | 3.8
CC(C)Cc1cc(C(=O)Nc2c(F)cc(F)cc2Br)no1 | 6.5 | 0 | 0 | 0
Fc1ccc(/C=C2\CCCC3=C2Nc2ncnn2C3c2ccc(F)cc2)cc1 (centres undefined) | 0 | 1.8 | - | 2.0
Cc1cc(=O)oc2c1ccc1oc(/C(=N/O)c3ccccc3)c(C)c12 | 0 | 0 | 0 | 0
CCOc1ccc(-c2nc[nH]c2[N+](=O)[O-])cc1 | - | - | 0 | -
Cc1ccc(-c2c3c(nc4sc(C(N)=O)c(N)c24)CCC3)cc1 | 0 | 0 | 0 | 0
Cc1ccc(Cl)cc1N1CCN(Cc2nnnn2C2CCCCC2)CC1 | 0 | 0 | 74 | 0
SMILES | DAT uptake mod | PTEN del growth | WT yeast gro inh | HCT116 bCat-KO
O=C1Nc2ccc(Cl)cc2C12Nc1ccccc1-c1nnc(SCc3ccccc3F)nc1O2 (centres undefined) | - | 0 | 69.1 | 0
COc1ccc(NC(=S)NC2CCCCCC2)c(OC)c1 | - | 0 | 64.0 | 0
S=C(NCc1ccccc1)NC1CCCc2ccccc21 (centres undefined) | - | - | 71.6 | -
CCOC(=O)CSc1nc2c(sc(=S)n2Cc2ccco2)c(=O)n1-c1ccccc1 | 0 | 0 | 0 | 0
COc1ccc(-c2nnc(SCc3nnc(-c4ccc(Cl)cc4)o3)n2-c2ccccc2)cc1 | 0 | 0 | 64 | 0
CC(c1n[nH]c(=S)n1-c1ccccc1)N1CCCCC1 (centres undefined) | - | - | 0 | -
C[C@@H]1CCC[C@@]2(O[C@@H](CCO)C[C@H](O)[C@H]2O)O1 | 0 | - | - | -
Oc1ccc(Cl)cc1N=Cc1sc2ccccc2c1Cl | - | - | 0 | -
CCCCCn1c(N2CCC(Cc3ccccc3)CC2)nc2c1c(=O)[nH]c(=O)n2C | 0 | - | 88 | -
Cn1c(SCCC#N)nnc1-c1ccc(F)cc1 | - | - | 0 | -
CC(C)(C)NS(=O)(=O)c1cnc(Cl)c(Cl)c1 | 0 | 0 | 60 | 0
COCCNC(=S)NN=C1CCCCCC1 | - | - | 0 | -
O=C(/C(=C/O)N=Nc1ccc(Cl)cc1)c1ccncc1 | 0 | 0.8 | 0 | 0.6
CC(C)OCCCNC(=O)CN1C(=O)/C(=C/c2ccccc2)Sc2ccccc21 | - | 0 | 0 | 0
O=C(Nc1ccc(Cl)c(Cl)c1)Nc1nnc(CSc2ccccc2)s1 | - | 2.6 | 0 | 2.2
Cc1ccc(C)c(-n2c(-c3csc(C)c3C)n[nH]c2=S)c1 | - | 0 | 0 | 0
COc1ccc(N/C=C/C(=C(C#N)C#N)N(C)C)cc1 | - | - | 0 | -
